Drawing on PubChem BioAssay (NCATS), this text covers Potency and outcome for 9 compounds.

The nature of test [1]: HEK293 18hr Apoptosis Induction qHTS against the NCATS CANVASS Library (AID 1347357). Note: potency is the fitted concentration of half-maximal effect. The method, boiled down: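 Cells seeded at 500/well in DMEM + 10% FBS. Compounds pinned, 11 concentrations. 18 h, 37 degrees C/5% CO2. Caspase-Glo 3/7 added, 15 min RT dark, luminescence read.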
(In general: In qHTS, concentration-response curves come from the screen itself.)

Test [2] is described as follows: SDT Cancer Cell Toxicity qHTS against the NCATS CANVASS Library (AID 1347365). Note: nearly all actives have a fitted effect of over 60% in size. Note: potency is the fitted concentration of half-maximal effect. The method, boiled down: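 SDT dog glioma cells (500/well) exposed to an 11-point compound series for 72 hr at 37C, 5% CO2. Cytotoxicity read as ATP content by CellTiterGlo luminescence; bortezomib titration as control.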
Test [3] in a line: KB-3-1 Cancer Cell Toxicity qHTS against the NCATS CANVASS Library (AID 1347366). Note: nearly all actives have a fitted effect of over 75% in size. Note: potency is the fitted concentration of half-maximal effect. The method, boiled down: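 Luminescence from CellTiter-Glo (10 min, room temperature) measured KB-3-1 viability after 72 hr compound exposure at 37C. Cells were seeded at 500/well and tested in an 11-point series.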
Test [4] is described as follows: G06 Cancer Cell Toxicity qHTS against the NCATS CANVASS Library (AID 1347368). Note: nearly all actives have a fitted effect of over 60% in size. Note: potency is the fitted concentration of half-maximal effect. The method, boiled down:
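G06 dog glioma cells, 500 per well, exposed 72 hr at 37C, 5% CO2 to compounds in an 11-point series. Cytotoxicity read as ATP content by CellTiterGlo luminescence.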

Test [5] in a line: qHTS for activators of Nrf2/ARE signaling pathway screened against the NCATS CANVASS Library (AID 1347391). Note: nearly all actives have a fitted effect of over 60% in size. The method, boiled down: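 ARE-bla HepG2 beta-lactamase reporter cells exposed to compounds for 16 h at 37C; CCF4 substrate 2 h, fluorescence at ex 405 nm, em 460/530 nm. Viability by CellTiter-Glo luminescence.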
Test [6] in a line: Redox Reaction Profiling qHTS: Assay Interference Panel against the NCATS CANVASS Library (AID 1347401). The gist of the method: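 Compounds in 11-point series incubated with 5 uM resazurin and 200 uM DTT in 50 mM HEPES pH 7.3, 50 mM NaCl. Resorufin fluorescence (Ex 525/Em 598) read before and after 15 min in the dark.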
Test [7] in a line: qHTS for Hypoxia signaling pathway (HIF-1) antagonists against the NCATS CANVASS Library (AID 1347374). Note: nearly all actives have a fitted effect of over 60% in size. Note: potency is the fitted concentration of half-maximal effect. The gist of the method:
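HRE-bla ME-180 cells in medium with 0.5% dialyzed FBS received compounds (11-point series) plus CoCl2 (60 uM addition stock) for 17 hrs at 37C. Beta-lactamase activity read with CCF4 (405 nm ex, 460/530 nm em); CellTiter-Glo viability measured in same wells.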

A short description of test [8]: qHTS for H2AX Agonists against the NCATS CANVASS Library (AID 1347378).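 Note: phospho-H2AX S139 level in CHO-K1 lysates by TR-FRET emission ratio.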 The method, boiled down:
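CHO-K1, 1000 cells/well, o/n 37C; cpd several conc, 3 hr 37C, 0.76% DMSO; lyse 30 min RT; cryptate anti-pH2AX(S139) + d2 anti-H2AX, 24 hr RT; HTRF 665/620.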

Test [9] can be described thus: qHTS for Antimalaria activity screened against the NCATS CANVASS Library (AID 1347380). Note: nearly all actives have a fitted effect of over 40% in size. Note: potency is the fitted concentration of half-maximal effect. The method, boiled down:
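Red blood cells infected with P. falciparum Dd2 (2.5% hematocrit final, 0.3% parasitemia) were exposed to compounds in an 11-point qHTS series for 72 hr at 37C under 5% O2 and 5% CO2. Lysis buffer with SYBR Green was then added for 18 hr, and fluorescence was read at 485/535 nm.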

Test [10] in a line: Secretion counterscreen for inhibitors of the SERCaMP assay screened against the NCATS CANVASS Library (AID 1347390).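 Note: light from luciferase secreted into medium read as a measure of general secretion.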 Note: potency is the fitted concentration of half-maximal effect. The gist of the method:
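SH-SY5Y-GLuc STOP cells; 4 h attach; cpds 0.001 - 77 uM (qHTS, 11 pts), 20 h 37C/5% CO2; coelenterazine in glow buffer; luminescence, 5 s exposure.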
(In general: The purpose of a counterscreen is to sort out artefacts and off-target activity.)

Test [11] in a line: HEK293 12hr Apoptosis Induction qHTS against the NCATS CANVASS Library (AID 1347361). Note: potency is the fitted concentration of half-maximal effect. The gist of the method:
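Cells are seeded, dosed with an 11-point compound series and incubated 12 hours. Caspase-3/7 activity is detected by luminescent DEVD-substrate reagent after 15 minutes at room temperature.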

Test [12] can be described thus: Inflammasome Signaling qHTS Counterscreen: IL-1-beta AlphaLISA counterscreen against the NCATS CANVASS Library (AID 1347381).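 Note: cell-free check with purified IL-1β in medium and no THP-1 cells; series mostly up to about 57 µM.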 The method, boiled down: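 Cell-free interference check: compounds added to medium spiked with 4 pg purified IL-1β. Anti-IL-1β acceptor beads (6 ug/mL) with 0.6 nM biotinylated antibody added for 1 h at RT, then streptavidin donor beads (24 ug/mL) for 30 min in the dark. AlphaLISA read at 680/615 nm.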

The nature of test [13]: qHTS for inhibitors of ER calcium dysfunction: SERCaMP assay screened against the NCATS CANVASS Library (AID 1347393). Note: nearly all actives have a fitted effect of over 40% in size. Note: potency is the fitted concentration of half-maximal effect. The method, boiled down: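 SH-SY5Y GLuc-SERCaMP, 1000 cells/well, 4 h attach; cpd 16 h, 37C/5% CO2; thapsigargin (added as 6x 600 nM) 4 h; coelenterazine; luminescence. Reduced reporter release = ER Ca stabilization.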

A number with no mark means an inactive call. Results filed as inconclusive are left out. Active and inactive are the calls of the source. Calls come from the whole dose curve; as a rule, active = well fitted curve in the direction sought with a large enough effect; inconclusive = small, poorly fitted or top-dose-only effect, or another doubt; inactive = no such curve, though single readings can be large; an effect the other way counts as inactive or inconclusive.

For the compound `CC1(C)CC[C@]2(C(=O)O)CC[C@]3(C)C(=CC[C@@H]4[C@@]5(C)C[C@@H](O)[C@H](O)C(C)(C)[C@@H]5CC[C@]43C)[C@@H]2C1`, the Potency result in [1], in test [2], in test [3], in test [4], in test [5] and in [6] was “inactive” each time.
As to `CO[C@@H]1C[C@@H](C[C@H]2CC[C@H](C)[C@H]([C@@H](C)C(=O)O)O2)O[C@]2(O[C@](C)([C@H]3CC[C@@](C)([C@@H]4O[C@@H]([C@H]5O[C@](C)(O)[C@H](C)C[C@@H]5C)C[C@@H]4C)O3)C[C@H]2C)[C@@H]1C`, the Potency in [2] was 93.5 nM (active); in [3] it was 14800 nM (active); in test [4], 132 nM (active); in [7], 2110 nM (active); in test [9], 4.2 nM (active); in [10] it was 484 nM (active). The Potency entry in [8], in test [5] and in test [6] was “inactive” each time.
For `C/C=C/C=C/C1(O)C2C=C3C(=O)CC45C(=O)C(O)=C(C)C(=O)C4C1C1(C(=O)C(O)=C(C)C(=O)C351)C2C` (centres undefined), the Potency result in test [11], in [2], in [3], in [4], in test [7] and in test [8] was “inactive” throughout. For the same compound, the Potency entry in [10] and in [5] was “inactive” throughout. Besides, in test [12], the compound was classed as inactive.
With `CNc1ccc(Cl)cc1C(=O)OC[C@]1(C)[C@H]2CC[C@]3(C)[C@@H](C[C@@H](OC)[C@H](C)[C@H]3C3=C(O)C(=O)OC3O)[C@]2(C)CC[C@H]1O` (some centres undefined), the Potency result in test [1], in test [11], in test [3], in test [7], in [8] and in test [9] was “inactive” throughout. Further, the Potency entry in [10], in [5], in [13] and in test [6] was “inactive” each time. The compound was classed as inactive in test [12].
Turning to `C[C@@H](O)[C@H]1OC(=O)C=C2[C@]3(C)[C@H]4[C@H](OC(=O)[C@@]4(C)[C@@H](O)[C@H]4O[C@H]43)[C@H]3O[C@@]231`, the Potency result in test [11], in [13] and in test [6] was “inactive” each time. Besides, the Potency in test [2] was 1180 nM (active); in test [3], 1480 nM (active); in test [4] it was 1480 nM (active); in [9], 594 nM (active); in test [10] it was 3840 nM (active). The call in test [12] was inactive.
`CC(O)/C=C/C1(O)C(C)(C)CC(O)CC1(C)O` (centres undefined): the Potency result in [1], in [11], in [2], in test [3], in test [4] and in test [7] was “inactive” in each case. Further, the Potency entry in test [8], in [10], in [5], in test [13] and in [6] was “inactive” throughout. Besides, the call in test [12] was inactive.
For the compound `C[C@@]12CCC[C@@](C)(C(=O)O)[C@H]1CC[C@]13C[C@H]4C[C@H](O[C@@]4(C)C1)[C@H]32`, the Potency result in test [2], in [4], in [7], in test [8], in test [10] and in [5] was “inactive” each time. Moreover, the Potency result in test [6] was “inactive”.
Consider `COc1ccc2cc(NC(=O)C3=NO[C@H]4[C@H](O)C=C[C@@H](Cl)[C@@]4(O)C3)c(=O)oc2c1OC`, for which the values for the Potency in [4] and in test [13] were 11800 nM (active) and 15300 nM (active), respectively. Besides, the Potency entry in test [7], in test [8], in [9] and in test [6] was “inactive” throughout. The outcome in test [12] was inactive.
As to `CCCCCCCCCCCCCCC[C@H](O)C[C@@H](O)C[C@@H](O)C[C@@H](O)C[C@@H](O)C[C@H]1CC=CC(=O)O1`, the Potency was 16600 nM (active) in test [1]; 9350 nM (active) in [11]; 2960 nM (active) in test [2]; 9350 nM (active) in test [3]; 2640 nM (active) in test [4]; 3750 nM (active) in test [9]. Further, the Potency result in test [5], in test [13] and in test [6] was “inactive” throughout.
